Results on four molecules are retold here after PubChem BioAssay.

The nature of test [1]: rapamycin-like changes in RPL19A-GFP expression – cell-based, S. cerevisiae, multiplex flow cytometry, primary screen (AID 1862; in the data active = percent of DMSO control GFP below about 86%;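 note: lower values mimic rapamycin by blocking the RPL19A rise seen in DMSO cells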). The conditions noted are these: S. cerevisiae RPL19A-GFP strain, flow cytometry fluorescence, 3 h; at 10 µM; stronger effect = lower value.
A short description of test [2]: TOR pathway GLN3 branch reporter MEP2-GFP changes – S. cerevisiae, multiplex flow cytometry, primary screen (AID 1867;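 active = GFP response, as percent of the DMSO control, above the screen-wide mean plus 3 SD, about 139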;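 note: median GFP channel fluorescence of barcode-gated MEP2-GFP cells measured by flow cytometry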). The settings on record: S. cerevisiae MEP2-GFP strain, 3 h, at 10 µM, stronger effect = higher value, 100% means same as DMSO wells. A general note: A flow cytometer gives signals particle by particle.
Test [3] is described as follows: TOR pathway RTG branch CIT2 reporter changes – S. cerevisiae, GFP fusion, multiplex flow cytometry, primary screen (AID 1870;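 active = percent response above a set limit, the screen-wide mean plus 3 SD, cut at about 130% in these data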;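 note: barcoded CIT2-GFP strain pooled with four other GFP strains with rapamycin as positive control; median GFP fluorescence per well over plate mean of DMSO wells so 100% = DMSO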). The settings on record: S. cerevisiae CIT2-GFP expression, 3 h, at 10 µM, stronger effect = higher value.
Test [4] in a line: TOR pathway LAP4-GFP level changes – S. cerevisiae, multiplex flow cytometry, primary screen (AID 1873;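 active = GFP signal, as percent of the solvent control, above the screen mean plus 3 SD, about 149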). The settings on record: S. cerevisiae LAP4-GFP expression, 3 h, at 10 µM, stronger effect = higher value.
Test [5] in a line: yeast AGP1-GFP level changes, GLN3 branch – cell-based, multiplex flow cytometry, S. cerevisiae, primary screen (AID 1887;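 active = GFP signal above the screen-wide mean plus 3 SD, that is over about 124.5% of the solvent control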;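 note: AGP1-GFP fusion strain of S. cerevisiae within a five-strain barcoded multiplex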). The settings on record: 3 h, at 10 µM, stronger effect = higher value.
Test [6] in a line: reduced mouse 2C T cell binding to pMHC/ICAM-1 vesicles – MLPCN validation set, flow cytometry, LFA-1/ICAM-1 modulator project, pilot screen (AID 2523;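 active = response below a set limit, under 55% cells CD8-positive and vesicle-bound, and CD8 cells' 90th-percentile brightness under 279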;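 for vesicle binding response: mean PE anti-B7-1 fluorescence of CD8+ cells relative to row control; 100% = QL9-loaded vesicles with DMSO vehicle in the same plate row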). The conditions noted are these: 2C mouse CD8+ T cells, at 7 µM, stronger effect = lower value; double positive events: measured here: CD8+/vesicle+ event percentage.
In test [7] the target is Integrin beta-1 (Homo sapiens) + Integrin alpha-4 (Homo sapiens) (UniProt P13612+P05556). Briefly: alpha4beta1 integrin LIBS antibody binding reduction – U937 cells, HUTS-21 mAb, flow cytometry, validation set, VLA-4 allosteric modulator project, pilot screen (AID 2674;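 active = inhibition above 50%, about 3 SD of the validation set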;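 note: antibody binding induced by the VLA-4 ligand LDV present at three times its Kd; 0% = LDV ligand with antibody and no compound and 100% = antibody without LDV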). The conditions noted are these: HUTS-21 LIBS mAb binding, at 6.7 µM, stronger effect = higher value, binding induced by LDV ligand.
Integrin beta-1 (Homo sapiens) + Integrin alpha-4 (Homo sapiens), sequence (P05556 whole entry, looked up): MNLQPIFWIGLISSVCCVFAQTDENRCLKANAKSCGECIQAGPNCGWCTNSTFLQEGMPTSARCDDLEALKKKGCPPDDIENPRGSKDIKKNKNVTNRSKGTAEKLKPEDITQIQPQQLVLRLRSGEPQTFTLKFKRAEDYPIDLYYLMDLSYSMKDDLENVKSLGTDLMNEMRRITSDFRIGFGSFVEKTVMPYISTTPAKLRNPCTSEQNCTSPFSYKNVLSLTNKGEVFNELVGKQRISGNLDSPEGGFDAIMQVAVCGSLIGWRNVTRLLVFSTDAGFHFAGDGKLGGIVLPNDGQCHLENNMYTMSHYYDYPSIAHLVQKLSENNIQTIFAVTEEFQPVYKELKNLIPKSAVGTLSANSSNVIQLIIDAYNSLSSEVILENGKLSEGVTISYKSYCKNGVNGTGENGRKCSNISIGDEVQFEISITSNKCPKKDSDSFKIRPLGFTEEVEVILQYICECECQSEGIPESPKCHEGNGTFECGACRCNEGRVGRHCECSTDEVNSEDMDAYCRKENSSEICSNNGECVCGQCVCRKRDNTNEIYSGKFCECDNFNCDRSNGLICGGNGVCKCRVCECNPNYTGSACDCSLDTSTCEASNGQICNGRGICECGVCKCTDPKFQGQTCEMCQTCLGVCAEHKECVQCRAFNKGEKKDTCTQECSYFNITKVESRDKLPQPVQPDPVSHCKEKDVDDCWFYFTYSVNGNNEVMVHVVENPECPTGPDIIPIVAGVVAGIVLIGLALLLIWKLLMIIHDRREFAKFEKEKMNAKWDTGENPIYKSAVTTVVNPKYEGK
Integrin beta-1 (Homo sapiens) + Integrin alpha-4 (Homo sapiens), sequence (P13612 whole entry, looked up): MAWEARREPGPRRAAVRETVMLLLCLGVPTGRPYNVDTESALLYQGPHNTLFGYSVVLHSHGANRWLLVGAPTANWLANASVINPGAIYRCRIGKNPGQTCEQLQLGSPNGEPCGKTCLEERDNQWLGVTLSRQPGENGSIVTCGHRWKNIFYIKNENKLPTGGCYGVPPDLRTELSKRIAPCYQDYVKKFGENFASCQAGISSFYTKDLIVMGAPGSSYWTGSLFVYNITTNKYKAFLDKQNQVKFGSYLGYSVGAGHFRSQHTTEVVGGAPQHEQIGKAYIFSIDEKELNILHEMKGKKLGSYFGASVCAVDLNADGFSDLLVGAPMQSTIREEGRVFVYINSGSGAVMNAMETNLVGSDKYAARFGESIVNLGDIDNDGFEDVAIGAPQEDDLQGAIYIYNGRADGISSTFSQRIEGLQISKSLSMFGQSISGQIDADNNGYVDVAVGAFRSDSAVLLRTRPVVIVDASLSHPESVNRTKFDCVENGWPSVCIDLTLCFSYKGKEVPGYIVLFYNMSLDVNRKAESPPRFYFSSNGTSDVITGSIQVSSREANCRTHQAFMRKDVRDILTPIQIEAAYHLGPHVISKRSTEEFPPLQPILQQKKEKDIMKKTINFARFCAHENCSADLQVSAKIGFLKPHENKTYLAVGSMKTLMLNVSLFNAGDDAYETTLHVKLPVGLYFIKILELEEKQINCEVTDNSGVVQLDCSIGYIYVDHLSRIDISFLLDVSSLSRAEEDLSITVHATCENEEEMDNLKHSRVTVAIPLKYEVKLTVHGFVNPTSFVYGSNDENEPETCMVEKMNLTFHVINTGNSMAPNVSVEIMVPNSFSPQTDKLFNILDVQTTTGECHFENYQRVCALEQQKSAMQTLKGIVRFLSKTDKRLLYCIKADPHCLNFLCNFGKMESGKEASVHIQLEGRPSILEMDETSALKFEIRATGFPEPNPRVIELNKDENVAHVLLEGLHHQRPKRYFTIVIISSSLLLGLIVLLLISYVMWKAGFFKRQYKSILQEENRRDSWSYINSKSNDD

Test [8] can be described thus: calorie-restriction mimetic ROS inhibitors, yeast – validation compound set, pilot screen (AID 2706;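 active = superoxide response below 65% of plate, a cut near 3 SD across the whole screen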;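 note: yeast exposed to compound for one week at 30 degrees C before staining; 100% = mean of all compound wells on the same plate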). The conditions noted are these: S. cerevisiae aging, superoxide DHE fluorescence; at 10 µM, stronger effect = lower value.
The target in test [9] is Beta-adrenergic receptor kinase 1 (Homo sapiens) (UniProt P25098). Briefly: GRK2 binders displacing RNA aptamer, biochemical, validation, human GRK2, bead flow cytometry (AID 488806;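 active = aptamer binding inhibition above 30%, about 3 SD of noise from non-fluorescent compounds; inactive = inhibition at or below 30%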). The conditions noted are these: bead-bound GRK2, FAM-aptamer displacement, at 10 µM, stronger effect = higher value.
Beta-adrenergic receptor kinase 1 (Homo sapiens), sequence (P25098 whole entry, looked up): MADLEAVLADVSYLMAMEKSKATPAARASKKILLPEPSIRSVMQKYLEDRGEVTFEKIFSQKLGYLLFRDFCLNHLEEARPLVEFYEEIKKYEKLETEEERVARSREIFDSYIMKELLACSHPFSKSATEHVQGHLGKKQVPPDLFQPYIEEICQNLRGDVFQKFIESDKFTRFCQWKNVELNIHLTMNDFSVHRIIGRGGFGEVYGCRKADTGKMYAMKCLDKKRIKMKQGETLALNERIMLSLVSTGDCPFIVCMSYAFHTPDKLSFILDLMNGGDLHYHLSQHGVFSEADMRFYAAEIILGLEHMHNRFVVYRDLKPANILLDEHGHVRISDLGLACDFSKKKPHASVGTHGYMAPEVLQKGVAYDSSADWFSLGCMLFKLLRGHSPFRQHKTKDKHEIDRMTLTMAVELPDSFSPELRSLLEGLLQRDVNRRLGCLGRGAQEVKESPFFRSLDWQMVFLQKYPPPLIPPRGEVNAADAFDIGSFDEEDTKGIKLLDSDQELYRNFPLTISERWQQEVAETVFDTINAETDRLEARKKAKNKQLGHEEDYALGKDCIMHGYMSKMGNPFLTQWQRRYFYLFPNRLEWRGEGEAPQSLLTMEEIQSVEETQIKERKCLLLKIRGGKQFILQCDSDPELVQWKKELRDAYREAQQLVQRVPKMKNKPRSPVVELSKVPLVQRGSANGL
The target of test [10] is AP-2 complex subunit beta (Homo sapiens) (UniProt P63010). Briefly: beta-arrestin/AP2 interaction blockers – biochemical, validation set, GST-AP2 beads, flow cytometry, pilot screen (AID 504541;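 active = inhibition above 54%, about 3 SD of non-fluorescent compounds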;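 note: AP2 carries R879A mutation and is captured from E. coli lysate; bead-bound FITC arrestin peptide fluorescence measuring arrestin peptide binding to AP2; 0% = DMSO wells and 100% = excess unlabeled arrestin peptide control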). The conditions noted are these: FITC arrestin peptide, at 10 µM, stronger effect = higher value, AP2 beta2 appendage fragment, R879A mutant.
AP-2 complex subunit beta (Homo sapiens), sequence (P63010 whole entry, looked up, the tested form may be a part, one chain of several): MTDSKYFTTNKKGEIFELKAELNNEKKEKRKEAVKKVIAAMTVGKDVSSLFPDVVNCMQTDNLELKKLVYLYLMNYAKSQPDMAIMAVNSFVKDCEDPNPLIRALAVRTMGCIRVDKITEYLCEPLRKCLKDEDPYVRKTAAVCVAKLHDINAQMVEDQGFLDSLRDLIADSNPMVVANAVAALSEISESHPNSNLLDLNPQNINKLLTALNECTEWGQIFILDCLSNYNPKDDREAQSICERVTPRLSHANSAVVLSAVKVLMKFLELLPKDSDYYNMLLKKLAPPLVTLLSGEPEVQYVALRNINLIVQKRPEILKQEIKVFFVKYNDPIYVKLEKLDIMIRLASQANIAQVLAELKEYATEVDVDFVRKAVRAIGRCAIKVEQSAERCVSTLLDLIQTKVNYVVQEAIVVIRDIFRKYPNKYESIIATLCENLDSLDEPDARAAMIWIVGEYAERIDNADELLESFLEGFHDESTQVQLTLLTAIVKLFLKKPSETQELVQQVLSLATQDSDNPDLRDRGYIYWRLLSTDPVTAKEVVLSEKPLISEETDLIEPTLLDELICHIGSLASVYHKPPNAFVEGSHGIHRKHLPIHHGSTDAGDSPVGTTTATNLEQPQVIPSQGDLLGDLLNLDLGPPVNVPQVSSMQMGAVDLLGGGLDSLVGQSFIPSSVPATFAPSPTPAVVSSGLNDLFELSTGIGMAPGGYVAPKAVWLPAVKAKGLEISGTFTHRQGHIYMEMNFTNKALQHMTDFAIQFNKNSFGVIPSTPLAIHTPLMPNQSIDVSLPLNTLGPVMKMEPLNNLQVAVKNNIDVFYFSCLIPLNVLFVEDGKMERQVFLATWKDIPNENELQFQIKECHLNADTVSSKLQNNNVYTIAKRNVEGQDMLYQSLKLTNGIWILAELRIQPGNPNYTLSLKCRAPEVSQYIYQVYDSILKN
The nature of test [11]: cytosolic pH regulators acting via V-ATPase – S. cerevisiae, pHLuorin, HTS validation (AID 504600; in the data active = response above about 15%;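 note: plate controls were DMSO for no effect and reference compound for full effect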). The settings on record: V-ATPase proton transport, at 10 µM, stronger effect = higher value.
The subject of test [12] is anti-desmoglein-3 scFv antibody binding to human DSG3. Briefly: blockers of pathogenic pemphigus antibody–desmoglein-3 binding – biochemical, validation compound set, bead-based, flow cytometry, pilot screen (AID 588368).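 Note: signal is the median channel fluorescence of bead-bound GFP antibody.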 The conditions noted are these: Protein G beads, DSG3-Fc, scFv-GFP binding, at 10 µM, stronger effect = lower value.
Test [13] can be described thus: Nile Red efflux blockade in pump-expressing yeast – validation compound set, multiplex, phenotypic, pilot screen (AID 588506;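 active = efflux inhibition above 0.42, the validation set average plus 4 SD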;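 note: Nile Red retained in cells so higher fluorescence means more efflux inhibition; 0 = negative control wells and 1 = enniatin B 25 µM full block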). The settings on record: S. cerevisiae pump-expressing triplex, Nile Red efflux flow cytometry; at 10 µM; stronger effect = higher value; the pumps come from Candida albicans.
In test [14] the target is ATP-binding cassette sub-family B member 6 (Homo sapiens) (UniProt Q9NP58). Briefly: blockers of ABCB6-driven porphyrin uptake – K562-ABCB6 cells, flow cytometry, validation set, pilot screen (AID 588550;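 active = inhibition above the screen-wide mean plus 3 SD, about 51%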;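 note: 0% = DMSO wells and 100% = benzethonium chloride 70 µM positive control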). The conditions noted are these: K562-ABCB6 porphyrin accumulation, 1 h, at 10 µM, stronger effect = higher value.
ATP-binding cassette sub-family B member 6 (Homo sapiens), sequence (Q9NP58 whole entry, looked up): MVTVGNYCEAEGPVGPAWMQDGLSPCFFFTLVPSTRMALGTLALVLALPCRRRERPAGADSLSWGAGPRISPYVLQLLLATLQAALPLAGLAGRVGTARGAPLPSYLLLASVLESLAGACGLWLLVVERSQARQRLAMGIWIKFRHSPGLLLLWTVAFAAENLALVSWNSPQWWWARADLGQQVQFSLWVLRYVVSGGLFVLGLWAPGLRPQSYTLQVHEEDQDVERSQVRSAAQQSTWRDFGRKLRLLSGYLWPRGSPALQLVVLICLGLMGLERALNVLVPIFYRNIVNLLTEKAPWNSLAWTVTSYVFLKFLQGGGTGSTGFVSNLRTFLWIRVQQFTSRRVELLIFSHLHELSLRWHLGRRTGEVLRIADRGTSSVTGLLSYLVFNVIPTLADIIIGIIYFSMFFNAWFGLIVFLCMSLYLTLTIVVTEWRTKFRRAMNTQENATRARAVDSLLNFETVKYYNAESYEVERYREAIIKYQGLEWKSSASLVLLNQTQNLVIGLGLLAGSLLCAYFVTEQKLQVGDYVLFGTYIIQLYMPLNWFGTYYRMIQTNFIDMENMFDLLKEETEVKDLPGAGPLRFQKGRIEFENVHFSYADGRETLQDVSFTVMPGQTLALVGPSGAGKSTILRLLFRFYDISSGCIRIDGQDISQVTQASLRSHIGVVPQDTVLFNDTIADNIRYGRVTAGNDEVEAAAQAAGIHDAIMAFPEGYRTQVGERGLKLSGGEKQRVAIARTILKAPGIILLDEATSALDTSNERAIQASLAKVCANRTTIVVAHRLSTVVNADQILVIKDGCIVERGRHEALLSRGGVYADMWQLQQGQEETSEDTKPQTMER
Test [15] can be described thus: AML differentiation inducers, ER-HoxA9 marrow cells – cell-based, GFP/MAC1 double positive, flow cytometry, validation set, primary screen (AID 588685;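 active = differentiation response of at least 50%, scaled between solvent and reference control, from cells with both markers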;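 note: compound exposure lasts four days before antibody staining and flow analysis; 0% = DMSO wells and 100% = 5 µM fulvestrant positive control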). The settings on record: stronger effect = higher value, normalized: vehicle 0, fulvestrant 100.

SMILES strings stand for the structures. Inconclusive results are not listed. The source made the active and inactive calls.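 Rule for the calls, unless noted: active = binding below the plate cutoff, the plate median minus 3 SD, with a reading above zero; inconclusive = below the plate cutoff but reading exactly zero; inactive = the rest.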

Consider `O=C(O)c1cc(-c2ccc3c(c2)OCO3)nc2ccc(Br)cc12`, for which, in test [1], the percent of DMSO control GFP was 100% (inactive). The GFP response vs DMSO in [2] is 97.9% (inactive); in test [4], 127% (inactive). Moreover, in test [3], the percent response of DMSO control is 82.2% (inactive). Also, the GFP response, % of DMSO in test [5] was 88.9% (inactive). In addition, the double positive events in test [6] worked out at 67%. Further, the vesicle binding response in test [6] is 182% (inactive). The inhibition (as a rule, the relative decrease from the control value, in per cent) in test [7] was -7.7% (inactive); in test [10] it was 12% (inactive); in test [14] it was 8% (inactive). Besides, the superoxide response (% of plate) in test [8] is 108% (inactive). Also, the aptamer binding inhibition in test [9] is -3% (inactive). For the same molecule, in [11], the response is -4.89% (inactive). For the same molecule, the binding (% of control) in test [12] is 105% (inactive). The efflux inhibition (fraction of control) in test [13] is 0.18 (inactive). The differentiation response in test [15] is 41.8% (inactive).

In the case of `Cc1ccc2[nH]c3c(c2c1)CN(C)CC3`, the percent of DMSO control GFP in test [1] is 102% (inactive). The values for the GFP response vs DMSO in test [2] and in test [4] were 107% (inactive) and 97.4% (inactive), respectively. Further, the percent response of DMSO control in [3] is 97.9% (inactive). Further, the GFP response, % of DMSO in test [5] is 100% (inactive). The same molecule returned a double positive events in [6] of 63.4%. For the same molecule, the vesicle binding response in test [6] was 188% (inactive). Besides, the inhibition is 9.09% (inactive) in test [7], 15.9% (inactive) in test [10] and 12% (inactive) in [14]. Further, the superoxide response (% of plate) in [8] was 99.8% (inactive). For the same molecule, in test [9], the aptamer binding inhibition is 5% (inactive). Also, the response in test [11] is -3.83% (inactive). Further, the binding (% of control) in test [12] was 105% (inactive). For the same molecule, the efflux inhibition (fraction of control) in [13] is -0.09 (inactive). The differentiation response in test [15] was -8.27% (inactive).

Take `CC1(C)c2ccccc2N2CC(=O)N(CC(N)=O)C21C` (centres undefined): the percent of DMSO control GFP in test [1] is 103% (inactive). Further, the GFP response vs DMSO in test [2] was 99.9% (inactive); in test [4] it was 109% (inactive). The percent response of DMSO control in test [3] was 103% (inactive). In addition, the GFP response, % of DMSO in test [5] is 105% (inactive). Besides, the double positive events in test [6] stood at 61.8%. The vesicle binding response in [6] was 243% (inactive). In addition, the figures for the inhibition in test [7], in test [10] and in test [14] were -5.84% (inactive), -1.94% (inactive) and 11% (inactive), respectively. Besides, in test [8], the superoxide response (% of plate) is 108% (inactive). Further, the aptamer binding inhibition in test [9] was 3% (inactive). In test [11], the response is 3.96% (inactive). The binding (% of control) in test [12] was 97.8% (inactive). The efflux inhibition (fraction of control) in [13] was -0.35 (inactive). Moreover, the differentiation response in [15] is -21.2% (inactive).

In the case of `COCCn1c(/C=C/c2ccccc2)nc2ccccc21`, the percent of DMSO control GFP in [1] is 96.8% (inactive). Further, the values for the GFP response vs DMSO in test [2] and in [4] were 101% (inactive) and 93.3% (inactive), respectively. In [3], the percent response of DMSO control is 93% (inactive). In addition, in test [5], the GFP response, % of DMSO is 87.9% (inactive). Besides, in [6], the double positive events came out at 59.7%. Besides, the vesicle binding response in test [6] was 149% (inactive). Besides, the inhibition in test [7] was 1.62% (inactive); in [10] it was 10.5% (inactive); in [14], 6% (inactive). Also, the superoxide response (% of plate) in test [8] was 92.6% (inactive). Moreover, in [9], the aptamer binding inhibition is 2% (inactive). Moreover, the response in test [11] was 0.08% (inactive). The binding (% of control) in test [12] is 105% (inactive). For the same molecule, in [13], the efflux inhibition (fraction of control) was 0.22 (inactive). Besides, the differentiation response in test [15] was -5.05% (inactive).
